Measured values as given in PubChem BioAssay (NCATS).
Values joined by “and” are separate entries in the source; they are usually repeats but may differ in a detail not shown here. Equal values may be shown once. Records with an inconclusive call do not appear. Active and inactive are the calls of the source. Calls follow the shape of the dose curve; as a rule, active = well fitted curve in the direction sought with a large enough effect; inconclusive = small, poorly fitted or top-dose-only effect, or another doubt; inactive = no such curve, though single readings can be large; an effect the other way counts as inactive or inconclusive.

Molecular target: Cytochrome P450 3A7 (Homo sapiens) (UniProt P24462)
Test: Cytochrome P450 family 3 subfamily A member 7 (CYP3A7) small molecule antagonists: luciferase biochemical qHTS assay (AID 1963596); also: nearly all actives have a fitted effect of over 40% in size; as to activity change, negative = inhibition: % is scaled to controls: 0 for no effect and ±100 for the full control effect
Details: P450-Glo CYP3A7 enzyme luminescence, 1 h; series mostly up to 57.4 µM; activity change, negative = inhibition: at the top concentration
In short: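 Biochemical CYP3A7 activity measured with P450-Glo system: luciferin formed from proluciferin substrate in NADPH-driven reaction (1 h, room temperature) after 10 min compound preincubation. Signal in relative luminescence units.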
Potency is read from the fitted curve at half-maximal effect.

Chain of Cytochrome P450 3A7 (Homo sapiens) (P24462 whole entry, looked up): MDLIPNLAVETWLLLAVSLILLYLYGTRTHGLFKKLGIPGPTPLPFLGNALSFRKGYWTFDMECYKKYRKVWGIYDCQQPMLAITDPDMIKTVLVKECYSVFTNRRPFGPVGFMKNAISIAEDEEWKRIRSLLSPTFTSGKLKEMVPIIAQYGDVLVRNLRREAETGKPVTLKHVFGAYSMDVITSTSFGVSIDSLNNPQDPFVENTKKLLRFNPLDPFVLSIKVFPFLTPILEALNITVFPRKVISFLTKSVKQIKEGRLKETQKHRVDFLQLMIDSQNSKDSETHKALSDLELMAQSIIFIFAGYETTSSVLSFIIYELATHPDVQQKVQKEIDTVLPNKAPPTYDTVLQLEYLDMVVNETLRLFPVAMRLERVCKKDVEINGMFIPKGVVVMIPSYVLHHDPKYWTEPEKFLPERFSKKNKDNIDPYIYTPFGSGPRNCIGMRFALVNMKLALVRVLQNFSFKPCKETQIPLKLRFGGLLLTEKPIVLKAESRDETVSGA

Compound	activity change, negative = inhibition	Potency
NC(=O)CCCCC1CCSS1 (stereo not given)	-10.4% (inactive)	
C[C@@H]1CCC[C@H](C)N1CCCC(O)(c1ccccc1)c1ccccn1 (stereo not given in full)	-2.22% (inactive)	
CN=C(N)NC(=O)Nc1c(C)cccc1C	9.59% (inactive)	
O=C(O)c1ccccc1Nc1cc(Cl)ccc1C(=O)O	5.43% [at 23.9 µM] (inactive)	
CCN(CC)C(=O)c1ccc(O)c(OC)c1	8.89% (inactive)	
O=C(O)c1ccc(OCCN2CCCCC2)cc1	-0.302% (inactive)	
COc1cc(N2CCC(N3CCN(C)CC3)CC2)ccc1Nc1ncnc(Nc2ccccc2S(=O)(=O)C(C)C)n1	0% (inactive)	
CC1(C)OC(=O)NC1=O	-3.87% (inactive)	
Nc1ncn([C@H]2C[C@H](O)[C@@H](CO)O2)c(=O)n1	15.3% (inactive)	
CC(=O)NS(=O)(=O)c1ccc(N)cc1	20.1% (inactive)	
CCCCCCCCCCCCCCCCCC(=O)O	16.3% (inactive)	
NC(=O)CC[C@@H](N)C(=O)O	-24.4% (inactive)	
CC(C)(C)C(=O)OCOC(=O)C1N2C(=O)CC2S(=O)(=O)C1(C)C (stereo not given)	-14% (inactive)	
NS(=O)(=O)c1ccc(Cl)c(S(N)(=O)=O)c1	8.72% (inactive)	
CCN(CC)CCN	-1.45% (inactive)	
CN1[C@@H]2CC[C@H]1CC(OC(=O)C(O)c1ccccc1)C2 (stereo not given in full)	2.89% (inactive)	
Cc1ccnc(NS(=O)(=O)c2ccc(N)cc2)n1	-1.06% (inactive)	
COc1c(OCCCN2CCOCC2)ccc2c3n(c(=NC(=O)c4cnc(N)nc4)nc12)CCN3	3.19% (inactive)	
CCCN(CCC)CCc1cccc2c1CC(=O)N2	-22.5% (inactive)	
CCOC(=O)c1cccc(N)c1		27.5 µM (active)

Compound	activity change, negative = inhibition	Potency
CC(=O)OCC(=O)[C@@]12N=C(C)O[C@@H]1C[C@H]1[C@@H]3CCC4=CC(=O)C=C[C@]4(C)[C@H]3[C@@H](O)C[C@@]12C	-22.7% (inactive)	
COC(=O)c1nc(Cl)c(Cl)nc1N	16.7% (inactive)	
CCCCCCCC(=O)OCC(COC(=O)CCCCCCC)OC(=O)CCCCCCC	-4.7% (inactive)	
CC[N+](C)(C)c1cccc(O)c1	-0.77% (inactive)	
CC[C@@H](CO)NCCN[C@@H](CC)CO	30.5% (inactive)	
CCOc1cc(C(=O)N2CCC(N3CCN(C)CC3)CC2)ccc1Nc1ncc2c(n1)N(C1CCCC1)c1ccccc1C(=O)N2C	0% (inactive)	
CC1=NS(=O)(=O)c2cc(Cl)ccc2N1	-17.7% (inactive)	
CC1(C)S[C@@H]2[C@H](NC(=O)[C@H](N)c3ccccc3)C(=O)N2[C@H]1C(=O)O	-0.873% (inactive)	
CC(=O)OC(C)C[N+](C)(C)C (stereo not given)	-23.5% (inactive)	
NS(=O)(=O)Cc1noc2ccccc12	15.8% (inactive)	
CCNC(=O)Nc1ccc2ncc(Nc3ccc(C)cc3)nc2n1	0% (inactive)	
O=C(CCCl)NCc1ccccc1	-13.8% (inactive)	
C[C@H]1O[C@@H](O[C@H]2CC[C@@]3(C)[C@H](CC[C@@H]4[C@@H]3C[C@@H](O)[C@]3(C)[C@@H](C5=CC(=O)OC5)CC[C@]43O)C2)C[C@H](O)[C@@H]1O[C@H]1C[C@H](O)[C@H](O[C@H]2C[C@H](O)[C@H](O[C@@H]3O[C@H](CO)[C@@H](O)[C@H](O)[C@H]3O)[C@@H](C)O2)[C@@H](C)O1	5.44% (inactive)	
CCOc1ccc(C(=O)OCCN(CC)CC)cc1	-15.4% (inactive)	
COc1ccccc1OC(=O)Oc1ccccc1OC	9.3% (inactive)	
OCc1cccnc1	-14.4% (inactive)	
COCCc1ccc(OCC2CO2)cc1 (stereo not given)	-7.65% (inactive)	
CN1CCN(c2ccc(OC(F)(F)F)c(Nc3ncc4c(n3)-c3c(c(C(N)=O)nn3CCO)CC4)c2)CC1	0% (inactive)	
Oc1ccc(C(O)CNCCCCCCNCC(O)c2ccc(O)c(O)c2)cc1O (stereo not given)	-28.3% (inactive)	
CN1CCN(C(=O)C2CCCCC2)CC1	-12.1% (inactive)	

Tested on: not listed separately
Test: Viability qHTS for spleen associated tyrosine kinase inhibitor (SYKi) drug resistant MV4-11 cells (AID 1963824); also: nearly all actives have a fitted effect of over 35% in size
Details: SYKi-resistant MV4-11 viability, CellTiter-Glo, 72 h; series mostly up to 45 µM; viability, % of control: at the top concentration
In short: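 SYK inhibitor-resistant MV4-11 AML cells, 500 per well, added to predispensed compounds and incubated 72 hr at 37 C, 5% CO2. Viability measured by CellTiter-Glo luminescence after 10 min at room temperature.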

Compound	viability, % of control	Potency
NC(=O)CCCCC1CCSS1 (stereo not given)	86.5% (inactive)	
C[C@@H]1CCC[C@H](C)N1CCCC(O)(c1ccccc1)c1ccccn1 (stereo not given in full)	71.1% (inactive)	
CN=C(N)NC(=O)Nc1c(C)cccc1C	83.1% (inactive)	
O=C(O)c1ccccc1Nc1cc(Cl)ccc1C(=O)O	62.7% [at 17.3 µM] (inactive)	
CCN(CC)C(=O)c1ccc(O)c(OC)c1	85.5% (inactive)	
O=C(O)c1ccc(OCCN2CCCCC2)cc1	95.4% (inactive)	
COc1cc(N2CCC(N3CCN(C)CC3)CC2)ccc1Nc1ncnc(Nc2ccccc2S(=O)(=O)C(C)C)n1		2.06 µM (active) and 2.63 µM (active)
CC1(C)OC(=O)NC1=O	81.9% (inactive)	
Nc1ncn([C@H]2C[C@H](O)[C@@H](CO)O2)c(=O)n1		4.68 µM (active)
CC(=O)NS(=O)(=O)c1ccc(N)cc1	92.9% (inactive)	
CCCCCCCCCCCCCCCCCC(=O)O	83.1% (inactive)	
NC(=O)CC[C@@H](N)C(=O)O	87.8% (inactive)	
CC(C)(C)C(=O)OCOC(=O)C1N2C(=O)CC2S(=O)(=O)C1(C)C (stereo not given)	72.6% (inactive)	
NS(=O)(=O)c1ccc(Cl)c(S(N)(=O)=O)c1	79% (inactive)	
CCN(CC)CCN	81.8% (inactive)	
CN1[C@@H]2CC[C@H]1CC(OC(=O)C(O)c1ccccc1)C2 (stereo not given in full)	115% (inactive)	
Cc1ccnc(NS(=O)(=O)c2ccc(N)cc2)n1	82.4% (inactive)	
COc1c(OCCCN2CCOCC2)ccc2c3n(c(=NC(=O)c4cnc(N)nc4)nc12)CCN3		37.6 nM (active) and 241 nM (active)
CCCN(CCC)CCc1cccc2c1CC(=O)N2	68.9% (inactive)	
CCOC(=O)c1cccc(N)c1	79.4% (inactive)	

Compound	viability, % of control	Potency
CC(=O)OCC(=O)[C@@]12N=C(C)O[C@@H]1C[C@H]1[C@@H]3CCC4=CC(=O)C=C[C@]4(C)[C@H]3[C@@H](O)C[C@@]12C	75.2% (inactive)	
COC(=O)c1nc(Cl)c(Cl)nc1N		0.596 µM (active)
CCCCCCCC(=O)OCC(COC(=O)CCCCCCC)OC(=O)CCCCCCC	73.1% (inactive)	
CC[N+](C)(C)c1cccc(O)c1	77.5% (inactive)	
CC[C@@H](CO)NCCN[C@@H](CC)CO	76.5% (inactive)	
CCOc1cc(C(=O)N2CCC(N3CCN(C)CC3)CC2)ccc1Nc1ncc2c(n1)N(C1CCCC1)c1ccccc1C(=O)N2C		651 nM (active) and 934 nM (active)
CC1=NS(=O)(=O)c2cc(Cl)ccc2N1	88.1% (inactive)	
CC1(C)S[C@@H]2[C@H](NC(=O)[C@H](N)c3ccccc3)C(=O)N2[C@H]1C(=O)O	87.8% (inactive)	
CC(=O)OC(C)C[N+](C)(C)C (stereo not given)	90.6% (inactive)	
NS(=O)(=O)Cc1noc2ccccc12	83.2% (inactive)	
CCNC(=O)Nc1ccc2ncc(Nc3ccc(C)cc3)nc2n1	115% (inactive)	
O=C(CCCl)NCc1ccccc1	98.3% (inactive)	
C[C@H]1O[C@@H](O[C@H]2CC[C@@]3(C)[C@H](CC[C@@H]4[C@@H]3C[C@@H](O)[C@]3(C)[C@@H](C5=CC(=O)OC5)CC[C@]43O)C2)C[C@H](O)[C@@H]1O[C@H]1C[C@H](O)[C@H](O[C@H]2C[C@H](O)[C@H](O[C@@H]3O[C@H](CO)[C@@H](O)[C@H](O)[C@H]3O)[C@@H](C)O2)[C@@H](C)O1		0.133 µM (active)
CCOc1ccc(C(=O)OCCN(CC)CC)cc1	82.2% (inactive)	
COc1ccccc1OC(=O)Oc1ccccc1OC		5.96 µM (active)
OCc1cccnc1	86.6% (inactive)	
COCCc1ccc(OCC2CO2)cc1 (stereo not given)	92.4% (inactive)	
CN1CCN(c2ccc(OC(F)(F)F)c(Nc3ncc4c(n3)-c3c(c(C(N)=O)nn3CCO)CC4)c2)CC1		20.6 nM (active) and 46.8 nM (active)
Oc1ccc(C(O)CNCCCCCCNCC(O)c2ccc(O)c(O)c2)cc1O (stereo not given)	94% (inactive)	
CN1CCN(C(=O)C2CCCCC2)CC1	90% (inactive)	
